# According to the supplement of paper PMC12282887:
# ± gives the standard deviation of the averaged measurements.
# Tests used:
# Experiment in all cases: promoter activity interaction Z-score (Lux/OD deviation from empty-vector control); higher = stronger promoter induction by the compound
# [1] = system: E. coli BW25113 robp lux reporter
# Summary of the method: (§1)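 E. coli BW25113, as wild type or one of three single-gene deletion strains, carried low-copy luxCDABE promoter reporters and grew in 40 µl LB Lennox in 384-well plates at 37°C, with OD600 and luminescence read every 30 min for 12 h. Each compound was run at four 1:2 dilutions in biological duplicates, integration spanned 0–8 h for wild type and 1–9 h for deletion strains, and wells under 10% of the median growth value were dropped. The score is the Z-transformed residual of growth-normalised luminescence fitted against a control.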
# [2] = system: E. coli BW25113 soxSp lux reporter
# Summary of the method: as §1
# [3] = system: E. coli BW25113 tolCp lux reporter
# Summary of the method: as §1
# [4] = 17 µg/ml, genetic background: wild type
# [5] = 17 µg/ml, genetic background: ΔmarA
# [6] = 17 µg/ml, genetic background: Δrob
# [7] = 17 µg/ml, genetic background: ΔsoxS
# [8] = 34 µg/ml, genetic background: wild type
# [9] = 34 µg/ml, genetic background: ΔmarA
# [10] = 34 µg/ml, genetic background: Δrob
# [11] = 34 µg/ml, genetic background: ΔsoxS
# [12] = 68.1 µg/ml, genetic background: wild type
# [13] = 68.1 µg/ml, genetic background: ΔmarA
# [14] = 68.1 µg/ml, genetic background: Δrob
# [15] = 68.1 µg/ml, genetic background: ΔsoxS
# [16] = 136.2 µg/ml, genetic background: wild type
# [17] = 136.2 µg/ml, genetic background: ΔmarA
# [18] = 136.2 µg/ml, genetic background: Δrob
# [19] = 136.2 µg/ml, genetic background: ΔsoxS
compound,measurement,setting,value
C[C@]12CC[C@@H]3c4ccc(O)cc4CC[C@H]3[C@@H]1CC[C@@H]2O [Estradiol],promoter activity interaction Z-score,[1]; [4],0.7215 ± 0.0031
same,promoter activity interaction Z-score,[1]; [5],0.25 ± 0.44
same,promoter activity interaction Z-score,[1]; [6],-0.0547 ± 0.13
same,promoter activity interaction Z-score,[1]; [7],0.453 ± 0.085
same,promoter activity interaction Z-score,[1]; [8],-0.0162 ± 0.89
same,promoter activity interaction Z-score,[1]; [9],-0.0102 ± 0.92
same,promoter activity interaction Z-score,[1]; [10],-0.0213 ± 0.28
same,promoter activity interaction Z-score,[1]; [11],0.926 ± 0.78
same,promoter activity interaction Z-score,[1]; [12],0.13 ± 0.81
same,promoter activity interaction Z-score,[1]; [13],1.9 ± 0.56
same,promoter activity interaction Z-score,[1]; [14],-0.509 ± 0.5
same,promoter activity interaction Z-score,[1]; [15],0.373 ± 0.42
same,promoter activity interaction Z-score,[1]; [16],0.104 ± 0.37
same,promoter activity interaction Z-score,[1]; [17],0.282 ± 0.21
same,promoter activity interaction Z-score,[1]; [18],-0.478 ± 0.3
same,promoter activity interaction Z-score,[1]; [19],0.863 ± 0.52
same,promoter activity interaction Z-score,[2]; [4],0.266 ± 0.12
same,promoter activity interaction Z-score,[2]; [5],0.0464 ± 0.17
same,promoter activity interaction Z-score,[2]; [6],-0.0494 ± 0.027
same,promoter activity interaction Z-score,[2]; [7],0.159 ± 0.028
same,promoter activity interaction Z-score,[2]; [8],-0.15 ± 0.012
same,promoter activity interaction Z-score,[2]; [9],0.102 ± 0.021
same,promoter activity interaction Z-score,[2]; [10],-0.334 ± 0.0093
same,promoter activity interaction Z-score,[2]; [11],0.0514 ± 0.057
same,promoter activity interaction Z-score,[2]; [12],-0.196 ± 0.013
same,promoter activity interaction Z-score,[2]; [13],0.057 ± 0.029
same,promoter activity interaction Z-score,[2]; [14],-0.104 ± 0.2
same,promoter activity interaction Z-score,[2]; [15],0.254 ± 0.52
same,promoter activity interaction Z-score,[2]; [16],-0.422 ± 0.035
same,promoter activity interaction Z-score,[2]; [17],-0.276 ± 0.077
same,promoter activity interaction Z-score,[2]; [18],-0.275 ± 0.2
same,promoter activity interaction Z-score,[2]; [19],-0.137 ± 0.099
same,promoter activity interaction Z-score,[3]; [4],0.895 ± 0.21
same,promoter activity interaction Z-score,[3]; [5],-0.343 ± 0.88
same,promoter activity interaction Z-score,[3]; [6],-0.103 ± 1
same,promoter activity interaction Z-score,[3]; [7],-0.491 ± 0.4
same,promoter activity interaction Z-score,[3]; [8],-0.0124 ± 0.71
same,promoter activity interaction Z-score,[3]; [9],-0.745 ± 0.26
same,promoter activity interaction Z-score,[3]; [10],-0.126 ± 1.3
same,promoter activity interaction Z-score,[3]; [11],0.321 ± 0.44
same,promoter activity interaction Z-score,[3]; [12],-0.293 ± 0.52
same,promoter activity interaction Z-score,[3]; [13],0.492 ± 0.095
same,promoter activity interaction Z-score,[3]; [14],0.143 ± 0.3
same,promoter activity interaction Z-score,[3]; [15],0.521 ± 0.57
same,promoter activity interaction Z-score,[3]; [16],0.506 ± 0.79
same,promoter activity interaction Z-score,[3]; [17],-0.446 ± 0.55
same,promoter activity interaction Z-score,[3]; [18],-0.721 ± 0.35
same,promoter activity interaction Z-score,[3]; [19],0.191 ± 0.75
